≈ marks a conversion by molar mass, not a printed value. The whole screen tested about 1,100 compounds, of which about 170 (15%) were called active. No rule for the calls is given here. Only a sample is shown. Non-standard residues stand in square brackets, D forms with d. Residues, ends and D or L forms follow the SMILES beside them. *: point of attachment. Sta = CC(C)C[C@H](N)[C@@H](O)CC(=O)O; Isovaleryl = CC(C)CC(=O)*
Experiment: Mycobacterium tuberculosis H37Rv growth inhibition, confirmatory dose response, cytotoxicity (AID 1332);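 as to CC50: Vero cells exposed to compounds for 72 hours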;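 as to IC50: bacteria incubated 7 days before adding Alamar blue readout reagent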
Settings: M. tuberculosis H37Rv growth inhibition; CC50: measured here: Vero cell cytotoxicity; IC50: measured here: IC50 H37Rv replicates

SMILES	CC50	IC50	outcome
O=C(CCCN1CCC(O)(c2ccc(Br)cc2)CC1)c1ccc(F)cc1	–	> 20 µg/mL	inactive
CCCCOc1ccc(CC(=O)NO)cc1	> 6 µg/mL	> 20 µg/mL	inactive
CCc1cc(C(N)=S)ccn1	–	1.95 µg/mL (≈ 11.7 µM)	active
Nc1ccc(S(=O)(=O)Nc2ccccn2)cc1	–	> 20 µg/mL	inactive
Nc1ccc(S(=O)(=O)NC(=O)c2ccccc2)cc1	–	> 20 µg/mL	inactive
Cc1cc(C(=O)NNCc2ccccc2)no1	–	> 20 µg/mL	inactive
Cc1cc(C)nc(NS(=O)(=O)c2ccc(N)cc2)n1	–	> 20 µg/mL	inactive
Cc1c(N(C)CS(=O)(=O)O)c(=O)n(-c2ccccc2)n1C	–	> 20 µg/mL	inactive
CNC(C)CCC=C(C)C (configuration not stated)	–	> 20 µg/mL	inactive
CN1CCN(C(c2ccccc2)c2ccccc2)CC1	–	> 20 µg/mL	inactive
C=C1CC[C@H](O)C/C1=C/C=C1\CCC[C@]2(C)[C@@H]([C@H](C)CCCC(C)C)CC[C@@H]12	–	> 20 µg/mL	inactive
C[C@@H]1CCC[C@H](C)N1	–	> 20 µg/mL	inactive
Cc1cc(CC(=O)O)n(C)c1C(=O)c1ccc(Cl)cc1	–	> 20 µg/mL	inactive
CC(C)(C)NC[C@@H](O)COc1cccc2c1CCCC2=O	–	> 20 µg/mL	inactive
CN(C)CC/C=C1\c2ccccc2COc2ccccc21	–	> 20 µg/mL	inactive
C=Cc1c(C)c2cc3nc(cc4[nH]c(cc5nc(cc1[nH]2)C(C)=C5CCC(=O)O)c(CCC(=O)O)c4C)[C@@]1(C)C3=CC=C(C(=O)OC)C1C(=O)OC (some centres not stated)	–	> 20 µg/mL	active
CN(C)CCC=C1c2ccccc2CCc2ccccc21	> 6 µg/mL	16.2 µg/mL (≈ 58.3 µM)	active
CN(C)CCC(c1ccc(Cl)cc1)c1ccccn1 (configuration not stated)	–	> 20 µg/mL	inactive
Nc1ccc(S(=O)(=O)Nc2ncccn2)cc1	–	13.4 µg/mL (≈ 53.4 µM)	active
CC(C)NNC(=O)c1ccncc1	–	> 20 µg/mL	inactive

SMILES	CC50	IC50	outcome
Cc1ccnc(NS(=O)(=O)c2ccc(N)cc2)n1	–	> 20 µg/mL	inactive
CO[C@@]1(NC(=O)[C@H](C(=O)O)c2ccc(O)cc2)C(=O)N2C(C(=O)O)=C(CSc3nnnn3C)CO[C@@H]21	–	> 20 µg/mL	inactive
CC(C)CC(=O)N[C@H](C(=O)N[C@H](C(=O)N[C@@H](CC(C)C)[C@@H](O)CC(=O)N[C@@H](C)C(=O)N[C@@H](CC(C)C)[C@@H](O)CC(=O)O)C(C)C)C(C)C (Isovaleryl-VV[Sta]A[Sta]-OH)	–	> 20 µg/mL	inactive
O=C(O)COCCN1CCN(C(c2ccccc2)c2ccc(Cl)cc2)CC1 (configuration not stated)	–	> 20 µg/mL	inactive
C/C(=C(/CCO)SSCC1CCCO1)N(C=O)Cc1cnc(C)nc1N (configuration not stated)	–	> 20 µg/mL	inactive
C[C@H]1[C@H](C)CC[C@]2(C(=O)O)CC[C@]3(C)C(=CC[C@@H]4[C@@]5(C)CC[C@H](O)C(C)(C)[C@@H]5CC[C@]43C)[C@H]12	–	> 20 µg/mL	inactive
Cc1c(-c2ccccc2)oc2c(C(=O)OCCN3CCCCC3)cccc2c1=O	–	> 20 µg/mL	inactive
CN(C)C(=O)C(CCN1CCC(O)(c2ccc(Cl)cc2)CC1)(c1ccccc1)c1ccccc1	–	10.9 µg/mL (≈ 22.9 µM)	active
Nc1nc2c(c(=O)[nH]1)N(C=O)C(CNc1ccc(C(=O)N[C@@H](CCC(=O)O)C(=O)O)cc1)CN2 (some centres not stated)	–	> 20 µg/mL	inactive
C[N+]1(C)CCC(=C(c2ccccc2)c2ccccc2)CC1	–	> 20 µg/mL	inactive
CC(=O)Nc1ccc(O)cc1	–	> 20 µg/mL	inactive
CC(CN(C)C)CN1c2ccccc2Sc2ccccc21 (configuration not stated)	> 6 µg/mL	> 20 µg/mL	inactive
CC(O)(P(=O)(O)O)P(=O)(O)O	–	> 20 µg/mL	inactive
CCCCc1ccc(C(=O)O)nc1	> 6 µg/mL	3.88 µg/mL (≈ 21.7 µM)	active
COc1ccc(CC(C)(N)C(=O)O)cc1OC (configuration not stated)	> 6 µg/mL	> 20 µg/mL	inactive
O=C(CCCN1CCN(c2ccccn2)CC1)c1ccc(F)cc1	–	> 20 µg/mL	inactive
OCCN1CCN(CC/C=C2/c3ccccc3Sc3ccc(Cl)cc32)CC1	> 6 µg/mL	9.26 µg/mL (≈ 23.1 µM)	active
O=C(CCCN1CCC(O)(c2ccc(Cl)cc2)CC1)c1ccc(F)cc1	–	> 20 µg/mL	inactive
Cc1noc(NS(=O)(=O)c2ccc(N)cc2)c1C	–	8.76 µg/mL (≈ 32.8 µM)	active
C[C@H]1CCC2(NC1)O[C@H]1C[C@H]3[C@@H]4CC[C@H]5C[C@@H](O[C@@H]6O[C@H](CO)[C@H](O[C@@H]7O[C@H](CO)[C@@H](O)[C@H](O[C@@H]8OC[C@@H](O)[C@H](O)[C@H]8O)[C@H]7O[C@@H]7O[C@H](CO)[C@@H](O)[C@H](O)[C@H]7O)[C@H](O)[C@H]6O)CC[C@]5(C)[C@H]4CC[C@]3(C)[C@H]1[C@@H]2C (some centres not stated)	3.98 µg/mL (≈ 3.85 µM)	> 20 µg/mL	inactive

SMILES	CC50	IC50	outcome
CN1CC[C@]23c4ccccc4N[C@H]1[C@]21CCN(C)[C@H]3Nc2ccccc21	–	> 20 µg/mL	inactive
Cc1c(C)c2c(c(C)c1O)CCC(C)(C(=O)O)O2 (configuration not stated)	–	> 20 µg/mL	inactive
CNCC(O)c1ccc(O)c(OC)c1 (configuration not stated)	–	> 20 µg/mL	inactive
O=C(CCNNC(=O)c1ccncc1)NCc1ccccc1	–	0.393 µg/mL (≈ 1.32 µM)	active
C[C@@H]1C[C@H]2[C@@H]3C[C@H](F)C4=CC(=O)C=C[C@]4(C)[C@@]3(Cl)[C@@H](O)C[C@]2(C)[C@H]1C(=O)COC(=O)C(C)(C)C	> 6 µg/mL	> 20 µg/mL	inactive
CN1CCCN(C(c2ccccc2)c2ccc(Cl)cc2)CC1 (configuration not stated)	> 6 µg/mL	19.3 µg/mL (≈ 61.3 µM)	active
C[N+]1(C)C2CC[C@H]1CC(OC(=O)C(CO)c1ccccc1)C2 (some centres not stated)	–	> 20 µg/mL	inactive
Nc1ccc(S(=O)(=O)Nc2ccc(Cl)nn2)cc1	–	4.37 µg/mL (≈ 15.3 µM)	active
CC(C)(C)NC(=O)[C@@H]1C[C@@H]2CCCC[C@@H]2CN1C[C@@H](O)[C@H](Cc1ccccc1)NC(=O)[C@H](CC(N)=O)NC(=O)c1ccc2ccccc2n1	–	17.3 µg/mL (≈ 25.7 µM)	active
OCCOCCN1CCN(C(c2ccccc2)c2ccc(Cl)cc2)CC1 (configuration not stated)	–	> 20 µg/mL	inactive
CCCCc1ccc2nc(NC(=O)OC)[nH]c2c1	0.043 µg/mL (≈ 0.174 µM)	> 20 µg/mL	inactive
CCc1nc(N)nc(N)c1-c1ccc(Cl)cc1	1.26 µg/mL (≈ 5.06 µM)	7.67 µg/mL (≈ 30.8 µM)	active
CC(=O)c1ccc2c(c1)N(CCCN1CCC(CCO)CC1)c1ccccc1S2	–	> 20 µg/mL	inactive
CN[C@@H]1[C@H](O)[C@H](NC)[C@H]2O[C@@]3(O)C(=O)C[C@@H](C)O[C@H]3O[C@@H]2[C@H]1O	–	7.14 µg/mL (≈ 21.5 µM)	active
CC(=O)NS(=O)(=O)c1ccc(N)cc1	–	> 20 µg/mL	inactive
CCN[C@H]1C[C@H](C)S(=O)(=O)c2sc(S(N)(=O)=O)cc21	–	> 20 µg/mL	inactive
CN1CC[C@@]2(C)c3cc(O)ccc3N(C)[C@H]12	–	> 20 µg/mL	inactive
Cc1cc(-c2ccccc2)nnc1NCCN1CCOCC1	–	> 20 µg/mL	inactive
CN(C)CC/C=C1\c2ccccc2CSc2ccccc21	> 6 µg/mL	> 20 µg/mL	inactive
C[C@@H]1CC[C@H]2[C@@H](C)C(=O)O[C@@H]3OC4(C)CC[C@@H]1[C@]32OO4	–	> 20 µg/mL	inactive

Reference: PubChem BioAssay AID1332 (Southern Research Institute, 2008)
